Autofluor 339 – intrinsic fluorescence of library compounds, ex339/em460 – biochemical, MLSMR library, data from DPM-DC assay, artefact control, profiling panel; compound autofluorescence, ex339/em460 nm, NADH buffer; active compounds read high; 1 = no-compound wells, NADH background; fluorescence fold increase at 10 µM; 65,000 compounds, 5.5% hits;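 active = at 10 µM, mean starting fluorescence two-fold or more over control wells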;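 note: signal is the first read of a kinetic run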
NADH enzymes – inhibitors of enzymes used to reach an NAD/NADH endpoint; coupled PK/LDH NADH assays, four targets; IC50, µM (series often up to 10 µM), inactives show at the top dose inhibition; 65,000 compounds, 0.02% hits; AID 774;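 active = single-dose screening hits from any of four coupled enzyme assays that gave an IC50 when retested across doses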;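 note: the DPM-DC format reads NADH fluorescence rather than 340 nm absorbance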
A340 absorber – compounds absorbing at 340 nm; fold change at 10 µM; compound absorbance at 340 nm, fold over control; 65,000 tested, under 10 active;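 active = at 10 µM dose, initial 340 nm absorbance at least 2 fold that of control wells; inactive = change under 2 fold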;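 note: initial absorbance extrapolated from kinetic A340 decline of NADH oxidation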
Spn MK inh – S. pneumoniae mevalonate kinase inhibition; AID 555; inhibition, % at 10 µM; 65,000 compounds, 0.48% hits; purified MK, PK/LDH-coupled NADH absorbance 340 nm;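 active = ranked among the strongest by inhibition in the single 10 µM screen, a fixed top-ranked set picked for dose follow-up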
Spn PMK inh – S. pneumoniae PMK inhibition | purified PMK, PK/LDH-coupled NADH absorbance 340 nm | inhibition, % at 10 µM | 65,000 compounds, 0.49% hits | AID 539;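 active = top-ranked compounds by inhibition in the single 10 µM screen, taking a fixed number of the strongest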;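 note: 0% = full reaction with DMSO carrier and 100% = background rate without enzyme reaction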
DPM-DC inhibit – inhibitors of Streptococcus pneumoniae diphosphomevalonate decarboxylase. purified DPM-DC, PK/LDH coupled NADH fluorescence. calls only at 10 µM. AID 556. 65,000 compounds, 0.49% hits;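 active = the 320 compounds with the highest percent inhibition in the single-dose primary screen, excluding strongly autofluorescent ones, cut at about 32% in these data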;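 note: kinetic rate of NADH fluorescence loss reporting ADP formed by the decarboxylase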
Numbers without * were called inactive; i = inactive; x = not tested or not shown; + = active, no number. Only some compounds are listed: those with a hit (about 6.5% of all), similar ones and a draw of the others.

SMILES | Autofluor 339 | NADH enzymes | A340 absorber | Spn MK inh | Spn PMK inh | DPM-DC inhibit
COc1ccccc1NC(=O)NCCN1C(=O)C2C3C=CC(C3)C2C1=O (stereo unspecified) | 1.01 | 2.0% | 1.05 | 0.0 | 7.0 | i
CCCCCCNC(=O)C(C#N)c1nc2ccccc2nc1N1CCOCC1 (stereo unspecified) | 1.62 | 8.0% | 1.03 | 8.0 | 13.0 | i
CS/C(=N\S(=O)(=O)c1cccs1)NC(=O)CSc1nc2ccccc2s1 | 1.32 | 4.0% | 1.02 | 3.0 | 7.0 | i
CCN1C(=O)/C(=C2/Sc3ccc(OC)cc3N2C)SC1=Nc1ccc(C(C)=O)cc1 | 1.12 | 11.0% | 1.05 | 1.0 | 25.0* | i
CCCCNC(=O)CSc1nc2ccc(N3CCOCC3)cc2c(=O)n1CCc1ccccc1 | 2.34* | 10.0% | 1.01 | 10.0 | 10.0 | i
CCOC(=O)c1[nH]c2cc3c(cc2c1NC(=O)CN1CCc2ccccc2C1)OCO3 | 2.3* | 0.0% | 1.11 | 0.0 | 0.0 | x
O=C(OCC#CCSc1nnc(-c2ccccc2)o1)c1cccs1 | 0.99 | 2.0% | 0.98 | 6.0 | 0.0 | i
CC1Cc2ccccc2N1C(=O)CSc1nnc(-c2ccc(S(=O)(=O)N3CCCC3)cc2)o1 (stereo unspecified) | 1.03 | 3.0% | 1.09 | 0.0 | 8.0 | i
CCOc1cccc(OCCOCCN2CCCC2)c1 | 1.02 | 6.0% | 1.02 | 45.0* | 5.0 | i
COc1cccc(CC(=O)Nc2nccs2)c1 | 1.09 | 4.0% | 0.99 | 0.0 | 12.0 | i
COc1cc(CN2CCC(C(=O)N3CCN(c4ccccc4F)CC3)CC2)cc(OC)c1OC | 1.1 | 15.0% | 1.03 | 39.0 | 5.0 | i
CCCCCn1c(SCC#N)nc2cc(C(=O)NCC3CCCO3)ccc2c1=O (stereo unspecified) | 0.72 | 14.0% | 1.06 | 0.0 | 6.0 | +
CCCCCCNc1cc2n(c(=O)n1)CCc1cc(OC)c(OC)cc1-2 | 3.36* | 8.0% | 1.13 | 7.0 | 8.0 | x
CCOC(=O)c1sc(NC(=O)c2noc3c2CCCC3)c(C(=O)OCC)c1C | 2.15* | 3.0% | 0.98 | 12.0 | 5.0 | x
O=C1NC2(CCCCC2)Oc2ccccc21 | 1.12 | 4.0% | 1.03 | 7.0 | 6.0 | i
CCOc1ccc(OCC(=O)N2CCOCC2)cc1 | 1.08 | 4.0% | 1.05 | 11.0 | 0.0 | i
Cc1cc(C)c2c(=O)n(CC(=O)N3CCC(Cc4ccccc4)CC3)sc2n1 | 1.23 | 12.0% | 0.99 | 19.0 | 7.0 | +
COc1ccc(Cn2c(C)nc3oc4cc(OC)ccc4c(=O)c3c2=O)cc1 | 1.12 | 2.0% | 1.05 | 6.0 | 0.0 | i
CCOC(=O)Cc1c(C)nc2c(-c3ccccc3)c[nH]n2c1=O | 2.24* | 6.0% | 1.1 | 3.0 | 9.0 | x
O=C(CSc1nc2ccccc2[nH]1)N1CCCCC1 | 1.04 | 2.0% | 1.01 | 6.0 | 6.0 | i
Cc1cc(C)c2c(N)c(C(=O)NCc3ccco3)sc2n1 | 2.14* | 10.0% | 1.12 | 15.0 | 4.0 | x
CCn1c2ccccc2c2cc(NC(=O)N3CCOCC3)ccc21 | 2.08* | 10.0% | 1.07 | 9.0 | 8.0 | i
CC(=O)c1ccc(-c2nc3ccccc3n2C)o1 | 2.96* | 3.0% | 1.08 | 10.0 | 3.0 | x
COc1ccc2c(c1OC)C(=O)N1C(C(=O)O)Cc3c([nH]c4ccccc34)C21 (stereo unspecified) | 2.17* | 4.0% | 1.02 | 1.0 | 4.0 | i
CN(C)c1ccc(-c2nnn(CC(=O)Nc3ccccc3N3CCOCC3)n2)cc1 | 1.31 | 4.0% | 1.04 | 3.0 | 7.0 | i
SMILES | Autofluor 339 | NADH enzymes | A340 absorber | Spn MK inh | Spn PMK inh | DPM-DC inhibit
O=C(Nc1c2c(nn1-c1ccc(F)cc1)CS(=O)(=O)C2)C12CC3CC(CC(C3)C1)C2 | 1.1 | 6.0% | 1.02 | 0.0 | 17.0 | i
O=C(CSc1ccc2nnc(-c3ccncc3)n2n1)N1CCc2ccccc21 | 1.08 | 2.0% | 1.03 | 6.0 | 0.0 | i
CC(C)c1nc(N2CCN(C(=O)c3ccccc3)CC2)c(C#N)c2c1COC(C)(C)C2 | 2.13* | 1.0% | 1.07 | 1.0 | 0.0 | x
Cc1oc2cc3c(C(=O)N4CCN(C)CC4)c(C)oc3cc2c1C(=O)N1CCN(C)CC1 | 1.02 | 12.0% | 1 | 9.0 | 22.0 | i
C=CCn1c(-c2cccs2)nc2ccccc21 | 3.13* | 8.0% | 1.04 | 10.0 | 6.0 | x
CCS(=O)(=O)N1CCC(C(=O)NCC2CCCO2)CC1 (stereo unspecified) | 1.06 | 8.0% | 1 | 0.0 | 25.0* | i
CCCCC(=O)Nc1cc2nn(-c3ccc(OC)cc3)nc2cc1C | 3.61* | 13.0% | 1.09 | 14.0 | 11.0 | x
CCN(CC)S(=O)(=O)c1ccc2c3c(cccc13)C(=O)N2 | 2.16* | 6.0% | 1.08 | 0.0 | 11.0 | x
O=C(NCc1nnc(SCC(=O)N2CCN(c3ccccc3)CC2)o1)c1ccco1 | 1.17 | 18.0% | 1.03 | 42.0* | 12.0 | i
CC1CN(c2nc3c(c(=O)[nH]c(=O)n3C)n2Cc2ccccc2F)CC(C)O1 (stereo unspecified) | 1.07 | 1.0% | 1.05 | 3.0 | 0.0 | i
N=c1c(C(=O)NC2CCCC2)cc2c(=O)n3ccccc3nc2n1C1CCCC1 | 5.21* | 6.0% | 1.02 | 0.0 | 12.0 | x
Cc1sc2nc3c4ccccc4c(NCc4ccco4)nn3c(=O)c2c1C | 4.74* | 3.0% | 1.07 | 2.0 | 3.0 | x
CCn1c(SCC(=O)Nc2ccc(Cl)cc2)nnc1C1CC1 | 1.03 | 9.0% | 0.99 | 4.0 | 58.0* | i
CCCCS(=O)(=O)Nc1ccc2ncn(C)c(=O)c2c1 | 3.51* | 8.0% | 1.03 | 7.0 | 9.0 | x
Cc1ccc(C2CC(C(F)(F)F)n3ncc(C(=O)NCc4ccco4)c3N2)cc1 (stereo unspecified) | 1.13 | 6.0% | 0.97 | 10.0 | 7.0 | i
CN(C(=O)CSc1nc2c(c(=O)[nH]1)CCCC2)C1CCCCC1 | 1.04 | 1.0% | 1.01 | 0.0 | 5.0 | i
COc1cccc(C2=CC(c3ccc(N(C)C)cc3)n3ncnc3N2)c1 (stereo unspecified) | 2.08* | 10.0% | 1.09 | 13.0 | 8.0 | i
CCOC(=O)N1CCN(C(=O)c2cn(CC)c3cc(N4CCN(C)CC4)c(F)cc3c2=O)CC1 | 1.94 | 9.0% | 1.04 | 5.0 | 18.0 | +
